One sequence from article PMC7862700, “An all-to-all approach to the identification of sequence-specific readers for epigenetic DNA modifications on cytosine” can be followed below.

Holding throughout (test): DAPPL (digital affinity profiling via proximity ligation, sequencing); 10 mM Tris-HCl pH 7.5, 50 mM NaCl, 1 mM DTT, 4% glycerol, room temperature, 30 min; GST-TFs on glutathione beads, 16-mer random dsDNA library, 0.1% formaldehyde crosslink after washing; high values mean tight binding
Test [1] addresses T1, FEV (Homo sapiens, UniProt Q99581 1-238).
T1 sequence: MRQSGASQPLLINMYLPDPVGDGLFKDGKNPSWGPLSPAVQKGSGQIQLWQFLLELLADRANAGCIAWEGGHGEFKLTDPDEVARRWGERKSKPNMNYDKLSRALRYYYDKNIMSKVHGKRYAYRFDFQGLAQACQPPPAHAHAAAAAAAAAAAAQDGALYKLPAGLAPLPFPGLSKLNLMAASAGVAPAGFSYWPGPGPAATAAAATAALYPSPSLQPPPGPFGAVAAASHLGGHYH
To be noted: protein: recombinant; tags: N-terminal GST; dsDNA, one strand shown. In a few lines: (§1)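 Binding signal is each hexamer's read frequency for a factor divided by its frequency in the tag-only sample. The factors were GST-fused human transcription factors from yeast, captured on glutathione beads, DNA-barcoded and pooled with that sample. Pools were incubated with 200 nmole of a random double-stranded 16-mer DNA library in Tris/NaCl/DTT/glycerol buffer at room temperature for 30 min, then washed, crosslinked with 0.1% formaldehyde, proximity-ligated with BsaI/T4 ligase (1 h, 37 °C), PCR-amplified and sequenced on an Illumina NextSeq500.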

Test [2] addresses ETV5 (Homo sapiens, UniProt P41161 1-510). Particulars: protein: recombinant; tags: N-terminal GST; dsDNA, one strand shown. In a few lines: as §1
The target of test [3] is HSF1 (Homo sapiens, UniProt Q00613 1-529). To be noted: protein: recombinant; tags: N-terminal GST; chain copies: 3; dsDNA, one strand shown. In a few lines:
as §1

Test [4] has as its target T2, SPIC (Homo sapiens, UniProt Q8N5J4 1-248).
T2 sequence: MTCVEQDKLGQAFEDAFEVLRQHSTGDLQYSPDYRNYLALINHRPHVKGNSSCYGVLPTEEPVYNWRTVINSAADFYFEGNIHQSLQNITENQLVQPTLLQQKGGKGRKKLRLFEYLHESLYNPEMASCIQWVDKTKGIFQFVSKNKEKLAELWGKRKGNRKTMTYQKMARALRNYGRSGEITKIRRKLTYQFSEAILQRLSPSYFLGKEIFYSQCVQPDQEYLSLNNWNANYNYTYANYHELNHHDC
To be noted: protein: recombinant; tags: N-terminal GST; dsDNA, one strand shown. The method, boiled down: as §1

Test [5] deals with ELF4 (Homo sapiens, UniProt Q99607 1-663). To be noted: protein: recombinant; tags: N-terminal GST; dsDNA, one strand shown. The method, boiled down:
as §1

Test [6] has as its target T3, ELK4 (Homo sapiens, UniProt P28324-2 1-405).
T3 sequence: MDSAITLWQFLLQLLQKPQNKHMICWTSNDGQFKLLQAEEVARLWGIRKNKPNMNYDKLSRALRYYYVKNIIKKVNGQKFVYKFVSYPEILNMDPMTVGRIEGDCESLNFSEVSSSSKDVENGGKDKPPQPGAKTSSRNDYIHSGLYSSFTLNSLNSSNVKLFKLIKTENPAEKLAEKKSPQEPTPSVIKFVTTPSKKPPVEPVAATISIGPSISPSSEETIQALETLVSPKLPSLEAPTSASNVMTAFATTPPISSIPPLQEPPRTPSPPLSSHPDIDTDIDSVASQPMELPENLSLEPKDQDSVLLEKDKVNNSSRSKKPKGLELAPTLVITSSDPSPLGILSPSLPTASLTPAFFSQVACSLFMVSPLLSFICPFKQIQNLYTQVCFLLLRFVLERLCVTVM
To be noted: protein: recombinant; tags: N-terminal GST; dsDNA, one strand shown. The method, boiled down: as §1

The target of test [7] is T4, ETV2 (Homo sapiens, UniProt O00321 1-342).
T4 sequence: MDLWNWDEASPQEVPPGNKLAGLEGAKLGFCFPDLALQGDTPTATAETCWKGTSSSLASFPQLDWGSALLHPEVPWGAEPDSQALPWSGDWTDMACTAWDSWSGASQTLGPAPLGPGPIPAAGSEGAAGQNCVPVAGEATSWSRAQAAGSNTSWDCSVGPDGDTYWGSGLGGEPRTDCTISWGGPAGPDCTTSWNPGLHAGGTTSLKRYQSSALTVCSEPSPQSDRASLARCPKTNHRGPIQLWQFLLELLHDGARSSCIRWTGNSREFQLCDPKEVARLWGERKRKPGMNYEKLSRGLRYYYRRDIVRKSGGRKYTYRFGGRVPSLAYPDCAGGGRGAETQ
To be noted: protein: recombinant; tags: N-terminal GST; dsDNA, one strand shown. In a few lines: as §1

Test [8] deals with T5, ELF3 (Homo sapiens, UniProt P78545 1-371).
T5 sequence: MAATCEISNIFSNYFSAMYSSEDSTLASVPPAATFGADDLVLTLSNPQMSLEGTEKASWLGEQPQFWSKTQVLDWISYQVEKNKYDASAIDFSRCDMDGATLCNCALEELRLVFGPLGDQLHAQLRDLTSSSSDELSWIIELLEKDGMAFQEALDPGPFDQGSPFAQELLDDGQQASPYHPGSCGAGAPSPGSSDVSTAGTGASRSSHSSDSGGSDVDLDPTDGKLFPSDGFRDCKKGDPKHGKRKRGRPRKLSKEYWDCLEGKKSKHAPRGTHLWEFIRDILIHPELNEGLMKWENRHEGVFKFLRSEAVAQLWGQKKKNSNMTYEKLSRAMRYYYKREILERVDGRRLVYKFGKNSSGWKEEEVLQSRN
Particulars: protein: recombinant; tags: N-terminal GST; dsDNA, one strand shown. The method, boiled down: as §1

For test [9], the target named is CRX (Homo sapiens, UniProt O43186 1-299). To be noted: protein: recombinant; tags: N-terminal GST; dsDNA, one strand shown. The method, boiled down:
as §1

The target in test [10] is ETV1 (Homo sapiens, UniProt P50549 1-477). Particulars: protein: recombinant; tags: N-terminal GST; dsDNA, one strand shown. The method, boiled down: as §1
In test [11] the target is T6, ERF (Homo sapiens, UniProt P50548 1-548).
T6 sequence: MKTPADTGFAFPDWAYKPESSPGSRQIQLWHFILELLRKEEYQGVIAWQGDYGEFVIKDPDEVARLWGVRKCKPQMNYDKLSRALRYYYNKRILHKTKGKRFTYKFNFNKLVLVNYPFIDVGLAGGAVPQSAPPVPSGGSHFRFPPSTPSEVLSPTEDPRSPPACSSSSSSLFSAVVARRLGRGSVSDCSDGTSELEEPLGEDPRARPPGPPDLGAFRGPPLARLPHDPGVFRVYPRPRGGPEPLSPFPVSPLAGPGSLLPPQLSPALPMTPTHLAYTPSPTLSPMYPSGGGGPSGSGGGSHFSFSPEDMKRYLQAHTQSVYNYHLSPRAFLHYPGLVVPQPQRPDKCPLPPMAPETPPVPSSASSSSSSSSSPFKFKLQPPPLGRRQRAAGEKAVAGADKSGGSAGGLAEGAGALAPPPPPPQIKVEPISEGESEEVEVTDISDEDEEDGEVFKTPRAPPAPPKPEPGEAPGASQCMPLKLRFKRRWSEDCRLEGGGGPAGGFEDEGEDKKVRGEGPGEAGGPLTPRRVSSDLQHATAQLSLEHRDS
Particulars: protein: recombinant; tags: N-terminal GST; dsDNA, one strand shown. The method, boiled down: as §1

For test [12], the target named is T7, ETV3L (Homo sapiens, UniProt Q6ZN32 1-361).
T7 sequence: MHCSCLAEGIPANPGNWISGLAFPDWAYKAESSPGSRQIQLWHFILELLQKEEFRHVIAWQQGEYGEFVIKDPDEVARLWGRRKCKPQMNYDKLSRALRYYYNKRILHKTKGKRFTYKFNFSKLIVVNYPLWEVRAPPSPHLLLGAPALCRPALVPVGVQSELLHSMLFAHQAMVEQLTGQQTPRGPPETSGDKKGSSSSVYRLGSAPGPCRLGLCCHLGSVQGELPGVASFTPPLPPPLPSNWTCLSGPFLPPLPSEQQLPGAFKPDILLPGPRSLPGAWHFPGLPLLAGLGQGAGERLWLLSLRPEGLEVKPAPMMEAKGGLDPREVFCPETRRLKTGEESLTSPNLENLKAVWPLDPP
Particulars: protein: recombinant; tags: N-terminal GST; dsDNA, one strand shown. In a few lines:
as §1

For test [13], the target named is T8, ETS2 (Homo sapiens, UniProt P15036 1-469).
T8 sequence: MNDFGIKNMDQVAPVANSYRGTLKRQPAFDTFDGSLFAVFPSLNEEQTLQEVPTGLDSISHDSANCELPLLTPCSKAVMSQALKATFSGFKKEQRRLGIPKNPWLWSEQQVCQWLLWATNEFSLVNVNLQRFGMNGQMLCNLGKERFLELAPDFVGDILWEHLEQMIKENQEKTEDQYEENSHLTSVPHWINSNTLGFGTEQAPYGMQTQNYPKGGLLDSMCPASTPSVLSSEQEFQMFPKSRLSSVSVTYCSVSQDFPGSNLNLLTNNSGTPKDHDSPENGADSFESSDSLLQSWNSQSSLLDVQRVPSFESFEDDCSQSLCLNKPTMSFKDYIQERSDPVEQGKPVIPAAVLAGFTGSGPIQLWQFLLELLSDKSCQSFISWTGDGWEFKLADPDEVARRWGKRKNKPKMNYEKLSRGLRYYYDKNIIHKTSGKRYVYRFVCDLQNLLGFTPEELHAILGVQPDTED
Particulars: protein: recombinant; tags: N-terminal GST; dsDNA, one strand shown. In a few lines: as §1

Test [14] has as its target T9, SPDEF (Homo sapiens, UniProt O95238 1-335).
T9 sequence: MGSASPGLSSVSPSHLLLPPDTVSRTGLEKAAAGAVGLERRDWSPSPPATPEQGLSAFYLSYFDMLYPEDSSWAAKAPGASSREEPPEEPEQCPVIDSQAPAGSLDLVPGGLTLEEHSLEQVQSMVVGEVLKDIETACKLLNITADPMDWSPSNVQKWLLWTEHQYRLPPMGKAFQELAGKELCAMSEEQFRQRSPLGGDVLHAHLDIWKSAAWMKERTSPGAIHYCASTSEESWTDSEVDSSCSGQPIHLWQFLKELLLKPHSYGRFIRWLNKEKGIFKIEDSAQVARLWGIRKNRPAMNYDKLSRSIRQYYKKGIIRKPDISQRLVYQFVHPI
Particulars: protein: recombinant; tags: N-terminal GST; dsDNA, one strand shown. The method, boiled down:
as §1

The target of test [15] is T10, ETV7 (Homo sapiens, UniProt Q9Y603 1-341).
T10 sequence: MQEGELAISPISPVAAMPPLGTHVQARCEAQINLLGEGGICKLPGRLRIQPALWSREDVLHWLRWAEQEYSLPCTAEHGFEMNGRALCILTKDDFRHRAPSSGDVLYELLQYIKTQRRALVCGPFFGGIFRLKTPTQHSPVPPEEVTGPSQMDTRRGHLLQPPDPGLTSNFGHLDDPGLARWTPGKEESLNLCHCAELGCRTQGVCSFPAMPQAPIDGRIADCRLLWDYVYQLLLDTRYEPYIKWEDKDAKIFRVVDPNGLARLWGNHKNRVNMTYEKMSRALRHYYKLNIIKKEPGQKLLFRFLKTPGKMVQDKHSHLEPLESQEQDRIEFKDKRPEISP
To be noted: protein: recombinant; tags: N-terminal GST; dsDNA, one strand shown. The method, boiled down:
as §1

The target in test [16] is T11, ELF5 (Homo sapiens, UniProt Q9UKW6-2 1-255).
T11 sequence: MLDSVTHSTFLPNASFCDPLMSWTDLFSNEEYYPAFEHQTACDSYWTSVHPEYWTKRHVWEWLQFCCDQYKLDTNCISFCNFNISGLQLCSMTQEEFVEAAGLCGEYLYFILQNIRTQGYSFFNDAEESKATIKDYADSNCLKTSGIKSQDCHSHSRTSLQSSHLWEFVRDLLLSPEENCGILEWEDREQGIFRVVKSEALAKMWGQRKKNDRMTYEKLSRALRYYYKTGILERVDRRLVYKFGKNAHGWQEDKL
Particulars: protein: recombinant; tags: N-terminal GST; dsDNA, one strand shown. In a few lines:
as §1

Test [17] has as its target T12, ETV3 (Homo sapiens, UniProt P41162-2 1-143).
T12 sequence: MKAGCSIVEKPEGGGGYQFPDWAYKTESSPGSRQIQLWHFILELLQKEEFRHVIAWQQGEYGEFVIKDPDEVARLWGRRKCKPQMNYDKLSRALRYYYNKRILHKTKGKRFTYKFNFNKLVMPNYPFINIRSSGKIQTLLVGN
Particulars: protein: recombinant; tags: N-terminal GST; dsDNA, one strand shown. The method, boiled down: as §1

For test [18], the target named is ETV6 (Homo sapiens, UniProt P41212 1-452). To be noted: protein: recombinant; tags: N-terminal GST; dsDNA, one strand shown. In a few lines:
as §1

Chain of ETV5 (P41161 whole entry): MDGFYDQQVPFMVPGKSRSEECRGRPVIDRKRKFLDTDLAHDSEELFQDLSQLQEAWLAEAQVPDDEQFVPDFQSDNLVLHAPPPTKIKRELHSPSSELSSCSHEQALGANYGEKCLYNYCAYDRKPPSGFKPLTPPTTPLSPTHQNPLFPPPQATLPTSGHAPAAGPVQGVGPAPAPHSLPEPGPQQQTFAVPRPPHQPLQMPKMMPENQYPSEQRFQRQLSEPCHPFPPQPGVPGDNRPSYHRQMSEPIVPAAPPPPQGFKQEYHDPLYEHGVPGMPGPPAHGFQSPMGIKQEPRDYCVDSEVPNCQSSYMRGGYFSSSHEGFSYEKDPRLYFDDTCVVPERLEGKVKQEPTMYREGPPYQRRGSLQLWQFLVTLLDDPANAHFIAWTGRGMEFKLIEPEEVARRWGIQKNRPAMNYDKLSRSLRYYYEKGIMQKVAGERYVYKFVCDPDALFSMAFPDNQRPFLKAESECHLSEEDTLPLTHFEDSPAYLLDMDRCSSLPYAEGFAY
Chain of ETV1 (P50549 whole entry): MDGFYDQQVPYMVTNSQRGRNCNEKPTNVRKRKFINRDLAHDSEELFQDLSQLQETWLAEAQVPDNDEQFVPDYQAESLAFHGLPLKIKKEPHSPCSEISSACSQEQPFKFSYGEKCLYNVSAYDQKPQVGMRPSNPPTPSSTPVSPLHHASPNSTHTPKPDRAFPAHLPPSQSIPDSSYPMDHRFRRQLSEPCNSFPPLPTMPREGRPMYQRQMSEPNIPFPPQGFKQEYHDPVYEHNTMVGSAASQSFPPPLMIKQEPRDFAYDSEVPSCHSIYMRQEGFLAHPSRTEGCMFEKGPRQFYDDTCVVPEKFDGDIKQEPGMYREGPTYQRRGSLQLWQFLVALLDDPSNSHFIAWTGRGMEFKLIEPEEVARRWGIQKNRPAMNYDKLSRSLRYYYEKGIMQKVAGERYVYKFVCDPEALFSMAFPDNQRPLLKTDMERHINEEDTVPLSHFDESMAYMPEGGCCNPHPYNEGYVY
Chain of ETV6 (P41212 whole entry): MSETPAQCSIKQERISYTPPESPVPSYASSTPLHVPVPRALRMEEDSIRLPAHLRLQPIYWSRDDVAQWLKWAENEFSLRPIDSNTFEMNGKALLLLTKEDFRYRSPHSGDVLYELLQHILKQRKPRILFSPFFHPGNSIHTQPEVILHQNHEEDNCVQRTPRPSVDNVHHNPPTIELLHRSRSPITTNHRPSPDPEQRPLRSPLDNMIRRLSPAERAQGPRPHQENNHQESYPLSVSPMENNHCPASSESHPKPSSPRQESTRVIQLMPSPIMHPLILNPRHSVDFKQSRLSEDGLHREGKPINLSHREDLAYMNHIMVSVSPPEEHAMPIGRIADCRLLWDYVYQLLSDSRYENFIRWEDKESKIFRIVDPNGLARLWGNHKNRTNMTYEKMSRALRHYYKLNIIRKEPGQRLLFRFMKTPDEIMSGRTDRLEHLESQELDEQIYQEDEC
Chain of HSF1 (Q00613 whole entry): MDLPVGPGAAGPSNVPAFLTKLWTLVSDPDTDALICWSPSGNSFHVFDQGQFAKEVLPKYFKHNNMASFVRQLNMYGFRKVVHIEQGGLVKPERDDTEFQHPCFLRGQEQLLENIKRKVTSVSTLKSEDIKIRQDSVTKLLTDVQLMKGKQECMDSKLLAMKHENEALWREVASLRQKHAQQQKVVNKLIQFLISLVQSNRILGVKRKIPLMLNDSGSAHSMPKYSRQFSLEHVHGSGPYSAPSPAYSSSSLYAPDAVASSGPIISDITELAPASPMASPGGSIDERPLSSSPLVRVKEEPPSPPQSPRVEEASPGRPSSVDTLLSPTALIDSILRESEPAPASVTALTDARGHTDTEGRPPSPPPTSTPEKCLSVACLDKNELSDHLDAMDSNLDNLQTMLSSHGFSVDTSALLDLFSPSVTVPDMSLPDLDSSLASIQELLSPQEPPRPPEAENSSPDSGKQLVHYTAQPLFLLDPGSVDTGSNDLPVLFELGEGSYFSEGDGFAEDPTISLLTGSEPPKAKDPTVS
Chain of ELF4 (Q99607 whole entry): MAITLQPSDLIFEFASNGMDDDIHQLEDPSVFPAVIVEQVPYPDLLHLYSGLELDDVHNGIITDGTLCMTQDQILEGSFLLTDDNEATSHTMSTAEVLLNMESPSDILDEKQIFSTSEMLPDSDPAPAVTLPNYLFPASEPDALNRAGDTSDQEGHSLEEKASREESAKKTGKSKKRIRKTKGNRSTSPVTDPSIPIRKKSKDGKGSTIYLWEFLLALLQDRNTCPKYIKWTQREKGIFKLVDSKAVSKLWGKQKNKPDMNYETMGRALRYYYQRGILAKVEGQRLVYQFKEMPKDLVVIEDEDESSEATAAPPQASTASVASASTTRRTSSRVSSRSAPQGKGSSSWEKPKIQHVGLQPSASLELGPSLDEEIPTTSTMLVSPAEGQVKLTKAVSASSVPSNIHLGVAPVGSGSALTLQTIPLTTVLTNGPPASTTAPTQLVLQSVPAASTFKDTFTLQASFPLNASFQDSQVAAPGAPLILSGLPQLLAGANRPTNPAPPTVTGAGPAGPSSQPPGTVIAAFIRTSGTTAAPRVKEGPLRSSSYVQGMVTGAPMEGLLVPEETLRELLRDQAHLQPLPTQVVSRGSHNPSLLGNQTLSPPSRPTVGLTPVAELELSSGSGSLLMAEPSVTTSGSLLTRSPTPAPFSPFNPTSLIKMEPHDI
Chain of CRX (O43186 whole entry): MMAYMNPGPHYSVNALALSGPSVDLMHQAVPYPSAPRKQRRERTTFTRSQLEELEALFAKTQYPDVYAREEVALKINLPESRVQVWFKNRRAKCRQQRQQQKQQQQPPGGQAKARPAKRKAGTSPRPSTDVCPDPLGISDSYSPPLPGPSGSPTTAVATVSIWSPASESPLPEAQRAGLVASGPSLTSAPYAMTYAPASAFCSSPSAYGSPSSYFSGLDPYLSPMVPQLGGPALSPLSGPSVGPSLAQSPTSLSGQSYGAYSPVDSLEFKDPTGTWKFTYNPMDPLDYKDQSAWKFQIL

ACGTCT: the binding signal in test [1] is 1.13 fold enrichment (6-mer frequency, TF over GST control); in [2] it was 1.12 fold enrichment (6-mer frequency, TF over GST control); in test [3], 1.21 fold enrichment (6-mer frequency, TF over GST control); in [4], 1.17 fold enrichment (6-mer frequency, TF over GST control); in [5], 1.28 fold enrichment (6-mer frequency, TF over GST control); in test [6], 1.12 fold enrichment (6-mer frequency, TF over GST control). In addition, the binding signal in test [7] was 1.18 fold enrichment (6-mer frequency, TF over GST control); in test [8], 1 fold enrichment (6-mer frequency, TF over GST control); in test [9], 1.09 fold enrichment (6-mer frequency, TF over GST control); in test [10] it was 1.14 fold enrichment (6-mer frequency, TF over GST control); in [11], 1.12 fold enrichment (6-mer frequency, TF over GST control); in test [12] it was 1.29 fold enrichment (6-mer frequency, TF over GST control). The binding signal is 1.26 fold enrichment (6-mer frequency, TF over GST control) in test [13]; 1.12 fold enrichment (6-mer frequency, TF over GST control) in [14]; 1.29 fold enrichment (6-mer frequency, TF over GST control) in [15]; 1.09 fold enrichment (6-mer frequency, TF over GST control) in [16]; 1.17 fold enrichment (6-mer frequency, TF over GST control) in [17]; 1.19 fold enrichment (6-mer frequency, TF over GST control) in test [18].
